Active and inactive are the calls of the source.
What was measured:
[1] = system: Plasmodium falciparum Sir2 (PF13_0152, Sir2A); test: Plasmodium falciparum Sir2A binding compounds – biochemical, small-molecule microarray, 635 nm fluorescence, primary screen (AID 1098); conditions: fluorescence 635 nm, higher = more signal;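 further: score merges spot fluorescence intensity with its signal-to-noise ratio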
[2] = probe aDKK1 binding to arrayed compounds – biochemical, biotinylated probe, 635/667 nm fluorescence, primary screen (AID 1099); conditions: small-molecule microarray, higher = more signal;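 further: score merges 667nm spot fluorescence with signal to noise across triplicate slides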
[3] = probe aCHRDL2 binding to arrayed compounds – biochemical, biotinylated probe, 635/667 nm fluorescence, primary screen (AID 1100); conditions: small-molecule microarray, higher = more signal
[4] = change in splice reporter luminescence, either direction, cell-based, HEK293, spliceosome inhibition project, primary screen (AID 1101); conditions: HEK293 splicing luciferase reporter, 24 h, higher = more signal, called active from +8 up or from −8 down;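 further: HEK293 cells carrying a splicing-competent luciferase reporter gene; test concentration not given here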
[5] = molecular target: Fibroblast growth factor 10 (Homo sapiens) (UniProt O15520); test: compounds binding fibroblast growth factor 10 – biochemical, small-molecule microarray, 635 nm fluorescence, primary screen (AID 1102); conditions: FGF10 binding, fluorescence 635 nm, higher = more signal
Chain of Fibroblast growth factor 10 (Homo sapiens) (O15520 whole entry, looked up): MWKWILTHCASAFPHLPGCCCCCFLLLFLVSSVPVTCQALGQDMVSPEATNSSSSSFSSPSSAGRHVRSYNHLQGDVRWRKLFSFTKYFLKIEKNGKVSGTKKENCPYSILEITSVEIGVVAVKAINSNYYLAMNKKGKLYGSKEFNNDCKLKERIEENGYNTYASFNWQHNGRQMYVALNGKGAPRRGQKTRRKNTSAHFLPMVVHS

[6] = system: glycogen synthase kinase-3 (GSK3A per assay name; protocol says GSK3B); test: compounds binding glycogen synthase kinase-3 – biochemical, small-molecule microarray, 635 nm fluorescence, GSK3A, primary screen (AID 1103); conditions: fluorescence 635 nm, higher = more signal; further: the record names both GSK3A and GSK3B
[7] = molecular target: Epidermal growth factor receptor (Homo sapiens) (UniProt P00533); test: compounds binding epidermal growth factor receptor – biochemical, small-molecule microarray, 635 nm fluorescence, primary screen (AID 1104); conditions: EGFR binding, higher = more signal;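 further: score merges 667 nm emission intensity with spot signal to noise over triplicate slides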
Chain of Epidermal growth factor receptor (Homo sapiens) (P00533 whole entry, looked up): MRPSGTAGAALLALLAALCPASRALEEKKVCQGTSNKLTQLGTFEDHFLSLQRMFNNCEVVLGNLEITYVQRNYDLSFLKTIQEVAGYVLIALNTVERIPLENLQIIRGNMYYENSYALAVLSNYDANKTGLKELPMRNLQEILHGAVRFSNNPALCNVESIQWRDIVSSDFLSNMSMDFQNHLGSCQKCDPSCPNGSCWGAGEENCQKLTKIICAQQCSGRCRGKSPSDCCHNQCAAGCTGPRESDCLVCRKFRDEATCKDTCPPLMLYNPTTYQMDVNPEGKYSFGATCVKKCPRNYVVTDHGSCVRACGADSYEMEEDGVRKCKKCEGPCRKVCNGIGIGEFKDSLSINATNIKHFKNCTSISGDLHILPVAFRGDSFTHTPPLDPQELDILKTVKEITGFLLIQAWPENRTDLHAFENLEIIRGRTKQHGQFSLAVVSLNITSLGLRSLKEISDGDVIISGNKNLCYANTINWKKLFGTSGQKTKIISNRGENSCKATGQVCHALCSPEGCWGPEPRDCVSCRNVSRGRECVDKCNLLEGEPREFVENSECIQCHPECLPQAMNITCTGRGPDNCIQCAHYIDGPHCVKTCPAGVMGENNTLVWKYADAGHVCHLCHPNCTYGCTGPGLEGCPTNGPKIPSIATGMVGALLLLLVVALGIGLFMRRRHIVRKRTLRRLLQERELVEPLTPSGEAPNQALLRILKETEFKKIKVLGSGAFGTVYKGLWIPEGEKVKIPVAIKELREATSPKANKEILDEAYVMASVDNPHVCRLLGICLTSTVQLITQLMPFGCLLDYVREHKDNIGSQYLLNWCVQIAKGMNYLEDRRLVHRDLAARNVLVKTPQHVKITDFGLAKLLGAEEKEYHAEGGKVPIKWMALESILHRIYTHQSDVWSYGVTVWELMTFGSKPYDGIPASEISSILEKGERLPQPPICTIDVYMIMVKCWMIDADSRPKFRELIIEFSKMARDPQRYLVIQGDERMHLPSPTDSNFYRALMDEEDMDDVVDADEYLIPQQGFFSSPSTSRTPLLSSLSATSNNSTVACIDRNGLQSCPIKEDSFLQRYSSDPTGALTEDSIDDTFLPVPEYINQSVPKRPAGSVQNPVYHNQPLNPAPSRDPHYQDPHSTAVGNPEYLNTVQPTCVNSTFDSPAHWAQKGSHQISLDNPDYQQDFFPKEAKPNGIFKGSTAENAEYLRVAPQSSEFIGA

[8] = molecular target: Follistatin-related protein 3 (Homo sapiens) (UniProt O95633); test: compounds binding follistatin-related protein 3 – biochemical, small-molecule microarray, 635 nm fluorescence, primary screen (AID 1105); conditions: FSTL3 binding, higher = more signal;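 further: score merges emission near 667 nm and signal to noise per printed spot across three slides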
Chain of Follistatin-related protein 3 (Homo sapiens) (O95633 whole entry, looked up): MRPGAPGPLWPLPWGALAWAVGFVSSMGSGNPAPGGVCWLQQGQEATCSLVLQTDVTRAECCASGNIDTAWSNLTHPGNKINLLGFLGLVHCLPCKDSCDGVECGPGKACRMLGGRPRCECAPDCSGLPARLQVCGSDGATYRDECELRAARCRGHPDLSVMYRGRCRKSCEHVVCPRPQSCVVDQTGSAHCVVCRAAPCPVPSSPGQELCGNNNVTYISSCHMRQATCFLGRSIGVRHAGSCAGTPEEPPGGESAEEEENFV

[9] = molecular target: Dickkopf-related protein 1 (Homo sapiens) (UniProt O94907); test: small molecules binding DKK1 protein – biochemical, small-molecule microarray, 635 nm fluorescence scan, primary screen (AID 1106); conditions: higher = more signal;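 further: score merges emission near 667 nm with signal to noise over three replicate slides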
Chain of Dickkopf-related protein 1 (Homo sapiens) (O94907 whole entry, looked up): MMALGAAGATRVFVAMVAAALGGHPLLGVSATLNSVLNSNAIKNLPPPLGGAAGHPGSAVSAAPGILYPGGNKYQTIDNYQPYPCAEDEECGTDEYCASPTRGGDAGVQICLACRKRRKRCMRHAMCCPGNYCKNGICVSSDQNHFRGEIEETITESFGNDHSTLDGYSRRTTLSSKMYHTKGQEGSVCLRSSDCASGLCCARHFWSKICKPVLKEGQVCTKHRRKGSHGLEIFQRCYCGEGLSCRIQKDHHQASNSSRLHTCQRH

[10] = system: Inhibin beta A chain (activin A); test: small molecules binding activin A – biochemical, small-molecule microarray, 635 nm fluorescence scan, primary screen (AID 1107); conditions: INHBA, higher = more signal;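 further: mouse activin A protein probed at 4.33 µg/mL on printed slides; score merges bound-protein fluorescence near 667 nm with spot signal-to-noise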
[11] = system: Human papillomavirus type 1a protein E7 (residues 44-93); test: small molecules binding HPV E7 44-93 – biochemical, small-molecule microarray, residues 44-93, 635 nm fluorescence, primary screen (AID 1108); conditions: fluorescence 635 nm, higher = more signal;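 further: E7 fragment applied at 1 µg/mL in TBST for 1 h at 4 C; score combines spot fluorescence with its signal to noise ratio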
[12] = hepatitis C replication reporter changes, two-sided – Huh7 cells, luciferase reporter, HCV replication inhibitor project, primary screen (AID 1109); conditions: Huh7 HCV replicon luciferase reporter, 48 h; higher = more signal;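 further: huh7 hepatoma cells harbouring a luciferase neomycin HCV replicon reporter; luciferase luminescence as measure of HCV replicon replication; test concentration not given here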
[13] = molecular target: Left-right determination factor 2 (Homo sapiens) (UniProt O00292); test: small molecules binding LEFTY2 protein – biochemical, small-molecule microarray, 635 nm fluorescence scan, primary screen (AID 1110); conditions: higher = more signal
Chain of Left-right determination factor 2 (Homo sapiens) (O00292 whole entry, looked up): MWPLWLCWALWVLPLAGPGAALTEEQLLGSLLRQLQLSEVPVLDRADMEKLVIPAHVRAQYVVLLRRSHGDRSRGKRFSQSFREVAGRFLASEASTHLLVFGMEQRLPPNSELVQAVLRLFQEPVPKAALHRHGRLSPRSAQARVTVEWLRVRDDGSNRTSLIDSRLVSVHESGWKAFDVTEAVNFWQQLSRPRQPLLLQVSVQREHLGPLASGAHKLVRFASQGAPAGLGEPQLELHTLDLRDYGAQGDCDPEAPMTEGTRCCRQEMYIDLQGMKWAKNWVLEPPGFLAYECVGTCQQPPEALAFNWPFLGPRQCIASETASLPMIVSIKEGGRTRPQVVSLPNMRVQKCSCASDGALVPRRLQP

[14] = molecular target: Calmodulin-1 (Homo sapiens) (UniProt P0DP23); test: small molecules binding calmodulin-1 with EGTA – biochemical, small-molecule microarray, Cy5-labelled CALM1, profiling panel (AID 1111); conditions: Cy5-CALM1 binding fluorescence, higher = more signal;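 further: labelled calmodulin applied in Tris saline Tween buffer holding calcium plus EGTA and DTT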
[15] = molecular target: Calmodulin-1 (Homo sapiens) (UniProt P0DP23); test: small molecules binding Ca-loaded calmodulin-1 – biochemical, small-molecule microarray, Cy5-labelled CALM1, plus calcium, artefact control for SMM control-protein annotation, profiling panel (AID 1112); conditions: Cy5-CALM1 binding fluorescence, higher = more signal;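 further: score merges spot fluorescence with signal to noise from triplicate slides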
[16] = probe aWnt5a binding to arrayed compounds – biochemical, biotinylated probe, 635/667 nm fluorescence, primary screen (AID 1113); conditions: small-molecule microarray, higher = more signal;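 further: score merges 667 nm fluorescence intensity with signal-to-noise per printed feature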
[17] = probe aShh binding to arrayed compounds – biochemical, biotinylated probe, 635/667 nm fluorescence, primary screen (AID 1114); conditions: small-molecule microarray, higher = more signal;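 further: probe is biotin-labelled aShh protein from a stem cell growth factor screen; measures binding of labelled protein to compounds printed on the slide; score merges feature fluorescence at 667 nm with signal-to-noise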
[18] = probe aNog binding to arrayed compounds – biochemical, biotinylated probe, 635/667 nm fluorescence, primary screen (AID 1115); conditions: small-molecule microarray, higher = more signal;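 further: probe is biotinylated aNog protein used at 0.15 µg/mL for 1 h at 4 C; z-score combines 667 nm fluorescence of each spot with its signal to noise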
[19] = molecular target: Torsin-1A-interacting protein 1 (Homo sapiens) (UniProt Q5JTV8); test: compound microarray binding of lysate hLAP1 – cell lysate, small-molecule microarray, COS7 lysate, 635/667 nm fluorescence, primary screen (AID 1116); conditions: 635 nm fluorescence, higher = more signal
Chain of Torsin-1A-interacting protein 1 (Homo sapiens) (Q5JTV8 whole entry, looked up): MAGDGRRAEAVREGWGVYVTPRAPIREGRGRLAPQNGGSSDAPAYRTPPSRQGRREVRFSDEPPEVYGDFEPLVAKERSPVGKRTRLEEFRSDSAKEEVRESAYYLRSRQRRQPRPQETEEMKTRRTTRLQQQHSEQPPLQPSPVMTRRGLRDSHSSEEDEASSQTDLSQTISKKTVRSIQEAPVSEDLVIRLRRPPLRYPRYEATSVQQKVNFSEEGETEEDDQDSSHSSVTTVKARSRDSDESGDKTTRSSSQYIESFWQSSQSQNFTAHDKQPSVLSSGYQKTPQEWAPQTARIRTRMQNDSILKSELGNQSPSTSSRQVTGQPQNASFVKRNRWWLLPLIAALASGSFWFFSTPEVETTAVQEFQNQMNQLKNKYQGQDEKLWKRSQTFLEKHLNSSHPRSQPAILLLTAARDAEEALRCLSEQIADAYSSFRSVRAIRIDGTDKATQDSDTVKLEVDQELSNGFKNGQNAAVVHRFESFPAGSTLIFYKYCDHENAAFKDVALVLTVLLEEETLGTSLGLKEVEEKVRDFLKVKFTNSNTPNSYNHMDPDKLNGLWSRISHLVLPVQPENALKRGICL

[20] = molecular target: Alpha-bungarotoxin (Bungarus multicinctus) (UniProt P60615); test: compounds binding labelled alpha-BTX control protein – biochemical, small-molecule microarray, Alexa647 label, 635/667 nm fluorescence, artefact control for SMM control protein annotation, profiling panel (AID 1117); conditions: alpha-BTX-A647 binding fluorescence, higher = more signal
Chain of Alpha-bungarotoxin (Bungarus multicinctus) (P60615 whole entry, looked up): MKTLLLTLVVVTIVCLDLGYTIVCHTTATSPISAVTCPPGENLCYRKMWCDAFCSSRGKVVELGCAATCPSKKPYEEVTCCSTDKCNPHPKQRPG

Structure (SMILES) | composite z-score [1] | composite z-score [2] | composite z-score [3] | z-score [4] | composite z-score [5] | composite z-score [6] | composite z-score [7] | composite z-score [8] | composite z-score [9] | composite z-score [10] | composite z-score [11] | z-score [12] | composite z-score [13] | composite z-score [14] | composite z-score [15] | composite z-score [16] | composite z-score [17] | composite z-score [18] | composite z-score [19] | composite z-score [20]
[N-]=[N+]=NCc1ccccc1C[C@@]1(C(=O)N2CCCCC2)N=C(c2ccc(OCCCO)cc2)O[C@@H]1c1ccccc1N=[N+]=[N-] | 0.679 | 0.885 | 0.689 | -0.428 (inactive) | 0.128 | 0.293 | 0.13 | -0.16 | -0.276 | 1.19 | 1.37 | -1.04 | -0.0573 | 1.43 | 0.795 | -0.392 | -0.284 | -0.919 | 0.209 | 0.809
COCCOC(=O)N1C(=O)[C@@]2(c3cc(C#Cc4ccc(OC)cc4)ccc31)[C@H](C(=O)N1CCCCCCC1)[C@H]1C(=O)O[C@H](c3ccccc3)[C@H](c3ccccc3)N1[C@@H]2c1ccc(O)cc1 | 0.773 | 1.12 | 0.522 | -0.527 (inactive) | 0.546 | 1.15 | 0.519 | 1.31 | 0.567 | 1.35 | 1.36 | -0.949 | 0.505 | 0.172 | 0.184 | -0.0239 | 0.603 | 1.18 | 0.604 | 0.723
COc1cc(CO)cc(I)c1O[C@H]1C=C(C(=O)NCCO)C[C@@H](N(CC2CCCCC2)C(=O)c2ccc(C(F)(F)F)cc2)[C@@H]1O | 0.199 | -0.267 | -0.49 | -0.0436 (inactive) | 0.626 | 0.0722 | 0.515 | 0.483 | 0.521 | 0.0031 | 1.15 | -1.54 | 0.402 | 0.0208 | -0.21 | -0.087 | -0.2 | -0.144 | 0.465 | -0.8
CC(C)N1CC=CC23O[C@@H]4C=CCCOC(=O)C4[C@H]2C(=O)N(CCO)[C@@H]3C1=O (stereo not given in full) | 0.154 | -0.377 | -0.0034 | -1.22 (inactive) | 0.107 | -0.504 | -0.458 | -0.762 | -0.155 | -0.101 | -0.478 | 0.516 | -0.289 | -0.343 | -0.348 | -0.224 | -0.282 | -0.0852 | -0.494 | -0.048
CC(=O)n1cc(C(O)C2C=CC3C(=O)N(c4ccccc4)C(=O)C3N2Nc2ccccc2)c2ccccc21 (stereo not given) | 0.454 | 1.81 | 1.52 | -1.22 (inactive) | 0.833 | -0.669 | 0.444 | 1.19 | 0.325 | 1.93 | -0.175 | -1.95 | -0.183 | 0.735 | 0.671 | 0.13 | 1.21 | 0.974 | 1.09 | 1.41
COCCOC(=O)N1C(=O)[C@@]2(c3ccccc31)[C@H](C(=O)N1CCN(c3ncccn3)CC1)[C@H]1C(=O)O[C@H](c3ccccc3)[C@H](c3ccccc3)N1[C@@H]2c1ccc(OCCO)cc1 | 1.02 | 0.657 | 0.422 | -0.471 (inactive) | 1.24 | 0.402 | 1 | 1.03 | 0.286 | 0.252 | 1.41 | -1.42 | 0.708 | 0.89 | 0.316 | -0.0944 | 0.0639 | 0.612 | 1.03 | 1.11
C=CCC(OC(C)=O)[C@@H]1[C@@H](N(Cc2cc3ccccc3o2)C(=O)c2ccc(C)cc2)c2cc(OCCCO)ccc2N1C(=O)Cc1ccc2ccccc2c1 (stereo not given in full) | -0.45 | 0.258 | 0.43 | -0.793 (inactive) | -0.204 | -0.822 | -0.0197 | -0.32 | 0.182 | 1.2 | -0.494 | -0.185 | 0.081 | -0.0956 | -0.147 | 0.103 | -0.13 | -0.322 | 0.102 | -0.319
C=CCN1C(=O)[C@@]2(O[C@@H](CCO)[C@H]([Si](C)(C)c3ccc(OC)cc3)[C@H]2C)c2cc(N3C(=O)c4ccccc4Oc4ccccc43)ccc21 | 1.07 | -0.0987 | 0.0272 | -3.3 (inactive) | 0.916 | -0.229 | -0.262 | -0.0233 | 0.0911 | 0.0761 | -0.719 | -5.16 | 0.163 | 1.4 | 0.927 | 0.0181 | -0.186 | 0.0061 | 0.669 | 0.328
COc1ccc(NC(=O)O[C@H]2[C@H](OC(=O)Nc3ccc4c(c3)OCO4)[C@@H](OC(=O)Nc3ccc4c(c3)OCO4)[C@@H](OC)O[C@@H]2CO)cc1 | 1.61 | 0.0898 | 0.0398 | 1.27 (inactive) | 1.11 | 1.29 | 0.0699 | 0.516 | 0.0542 | 0.774 | 1.38 | -0.802 | 0.0093 | 1.88 | -0.56 | -0.0478 | 0.365 | 0.966 | 1.29 | 0.663
CCOC(=O)C1=CC[C@@H](c2cc(Cl)ccc2Cl)N(S(=O)(=O)c2ccc(C)cc2)[C@H]1c1ccc(OC)cc1 | 0.391 | 0.987 | 1.13 | -0.381 (inactive) | 0.462 | -0.239 | -0.36 | -0.0732 | -0.295 | 1.56 | -0.157 | -2.23 | -0.658 | 0.379 | 0.379 | 0.374 | 0.898 | -0.412 | 0.417 | -0.369
COCCOC(=O)N1C(=O)[C@@]2(c3cc(C#CCC(C(=O)OC)C(=O)OC)ccc31)[C@H](c1ccc(OCCO)cc1)N1[C@H](c3ccccc3)[C@H](c3ccccc3)OC(=O)[C@H]1[C@@H]2C(=O)N1CCN(c2ncccn2)CC1 | 1.36 | 0.0926 | 0.233 | -0.0387 (inactive) | 0.994 | 1.07 | 0.517 | 1.45 | 0.637 | 0.109 | 1.17 | -1.46 | 0.603 | 1.41 | 0.377 | -0.0236 | 0.184 | 0.363 | 1.33 | 1.85
